Data on ten compounds can be found in PubChem BioAssay (NCI).

Assay [1] in a line: NCI Yeast Anticancer Drug Screen. Data for the rad50 strain (AID 155).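 Further: 0% = growth of vehicle-only cultures of the same strain.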 The conditions noted are these: S. cerevisiae rad50 strain growth inhibition, active compounds read high. Put shortly: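 Yeast carrying a defined DNA repair defect were exposed to test compounds, and growth was compared with vehicle-treated controls to give percent inhibition.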
Assay [2] is described as follows: NCI Yeast Anticancer Drug Screen. Data for the mec2-1 strain (AID 157). The conditions noted are these: S. cerevisiae mec2-1 strain, active compounds read high. An outline of the steps:
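Compounds were applied to mec2-1 yeast cells. Their growth was then compared with that of vehicle-treated cultures to give growth inhibition.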

A short description of assay [3]: NCI Yeast Anticancer Drug Screen. Data for the sgs1 mgt1 strain (AID 161).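 Further: 0% = growth of cultures given vehicle only.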 The following applies: S. cerevisiae sgs1 mgt1 strain, active compounds read high. Put shortly:
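Growth of a repair-deficient yeast mutant was monitored after compound treatment and expressed as inhibition relative to vehicle-treated cultures.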

A short description of assay [4]: NCI Yeast Anticancer Drug Screen. Data for the cln2 rad14 strain (AID 165).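 Further: 0% = growth equal to vehicle treated cultures.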 The conditions noted are these: S. cerevisiae cln2 rad14 strain, active compounds read high. Put shortly: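 Strain: cln2 rad14 yeast, altered in cell cycle control and DNA damage repair. Read-out: growth inhibition vs vehicle.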
Assay [5] is described as follows: NCI Yeast Anticancer Drug Screen. Data for the bub3 strain (AID 167). The following applies: S. cerevisiae bub3 mutant strain, active compounds read high. An outline of the steps:
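Compounds were applied to a genetically altered yeast strain carrying a cell-cycle control defect. Growth inhibition was scored against vehicle-treated controls.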

Assay [6] can be described thus: NCI Yeast Anticancer Drug Screen. Data for the mlh1 rad18 strain (AID 175). The following applies: S. cerevisiae mlh1 rad18 strain growth inhibition, active compounds read high. An outline of the steps: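 A repair-deficient yeast strain is exposed to test compound, and growth is scored relative to vehicle-treated controls.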
[7] abbreviates: at 5.0 µM (retest, dose inferred, filed as 0.5).
The mark [8] stands for this setting: at 50.0 µM (retest, dose inferred, filed as 5.0).

Compounds without any hit were thinned out: in the full panel of roughly 79,000, 15% have a hit. Values without a mark were called inactive. Activity calls are given as the source filed them. No stated cut-off is given here; in the data, active means growth inhibition above about 70%; inactive means the rest.

As for `CCC[CH2][Sn]([CH2]CCC)([O]C(=O)c1cc(OC)c(OC)cc1OC)[O][Sn]([CH2]CCC)([CH2]CCC)[O]C(=O)c1cc(OC)c(OC)cc1OC`, the growth inhibition is 94% (active) in assay [1] (setting [7]); 97% (active) in assay [1] (setting [8]); 88.5% (active) in assay [1] (at 50.0 µM); 96% (active) in assay [2] (setting [7]); 98% (active) in assay [2] (setting [8]); 91% (active) in assay [2] (at 50.0 µM). Also, the growth inhibition is 96% (active) in assay [3] (setting [7]); 99% (active) in assay [3] (setting [8]); 91.5% (active) in assay [3] (at 50.0 µM); 92% (active) in assay [4] (setting [7]); 98% (active) in assay [4] (setting [8]); 90.2% (active) in assay [4] (at 50.0 µM). The growth inhibition was 97% (active) in assay [5] (setting [7]); 98% (active) in assay [5] (setting [8]); 90.5% (active) in assay [5] (at 50.0 µM); 96% (active) in assay [6] (setting [7]); 97% (active) in assay [6] (setting [8]); 89% (active) in assay [6] (at 50.0 µM).
For `CC1=C2CCC3C(CCC4(C)C(C(C)CCCC(C)C)CCC34)C2(C)CCC1=O` (stereo not given), the growth inhibition in assay [1] (setting [7]) was -11%; in assay [1] (setting [8]), -2%; in assay [1] (at 50.0 µM), 41%; in assay [2] (setting [7]), 1%; in assay [2] (setting [8]) it was -2%; in assay [2] (at 50.0 µM), 4.25%. Moreover, the growth inhibition in assay [3] (setting [7]) was 4%; in assay [3] (setting [8]) it was -1%; in assay [3] (at 50.0 µM), 16.4%; in assay [4] (setting [7]), 6%; in assay [4] (setting [8]), 3%; in assay [4] (at 50.0 µM), 18.4%. Further, the growth inhibition in assay [5] (setting [7]) was 1%; in assay [5] (setting [8]) it was 5%; in assay [5] (at 50.0 µM), 4.1%; in assay [6] (setting [7]), 17%; in assay [6] (setting [8]) it was 9%; in assay [6] (at 50.0 µM) it was 10.9%.
Consider `Cc1[nH]c(=O)[nH]c(=S)c1C(=O)NC1C2CCCCC2NC2CCCCC21` (stereo not given), for which the growth inhibition in assay [1] (setting [7]) was 67%; in assay [1] (setting [8]), 96% (active); in assay [1] (at 50.0 µM), 75.5% (active); in assay [2] (setting [7]), 49%; in assay [2] (setting [8]), 97% (active); in assay [2] (at 50.0 µM) it was 83.3% (active). In addition, the growth inhibition was 49% in assay [3] (setting [7]); 97% (active) in assay [3] (setting [8]); 76.4% (active) in assay [3] (at 50.0 µM); 74% (active) in assay [4] (setting [7]); 98% (active) in assay [4] (setting [8]); 85% (active) in assay [4] (at 50.0 µM). The growth inhibition in assay [5] (setting [7]) is 48%; in assay [5] (setting [8]), 97% (active); in assay [5] (at 50.0 µM), 77.8% (active); in assay [6] (setting [7]), 46%; in assay [6] (setting [8]), 96% (active); in assay [6] (at 50.0 µM), 71.9% (active).
As for `CN(C)c1ccc(C2(Cl)c3ccccc3N(Cc3ccccc3)c3ccccc32)cc1`, the growth inhibition is 99% (active) in assay [1] (setting [7]); 94% (active) in assay [1] (setting [8]); 96.5% (active) in assay [1] (at 50.0 µM); 99% (active) in assay [2] (setting [7]); 95% (active) in assay [2] (setting [8]); 97.2% (active) in assay [2] (at 50.0 µM). Further, the growth inhibition is 99% (active) in assay [3] (setting [7]); 95% (active) in assay [3] (setting [8]); 96% (active) in assay [3] (at 50.0 µM); 99% (active) in assay [4] (setting [7]); 93% (active) in assay [4] (setting [8]); 93.2% (active) in assay [4] (at 50.0 µM). In addition, the growth inhibition in assay [5] (setting [7]) is 99% (active); in assay [5] (setting [8]), 94% (active); in assay [5] (at 50.0 µM) it was 96.4% (active); in assay [6] (setting [7]), 99% (active); in assay [6] (setting [8]), 94% (active); in assay [6] (at 50.0 µM), 96.3% (active).
In the case of `COc1ccc2c(c1)CCCN2CCCCCCCCCCN1CCCCC1`, the growth inhibition in assay [1] (setting [7]) is 13%; in assay [1] (setting [8]) it was 38%; in assay [1] (at 50.0 µM), 71.3% (active); in assay [2] (setting [7]), 7%; in assay [2] (setting [8]), 34%; in assay [2] (at 50.0 µM), 56.9%. In addition, the growth inhibition in assay [3] (setting [7]) was 36%; in assay [3] (setting [8]), 73% (active); in assay [3] (at 50.0 µM), 80.8% (active); in assay [4] (setting [7]), 28%; in assay [4] (setting [8]) it was 28%; in assay [4] (at 50.0 µM) it was 71.2% (active). Further, the growth inhibition was 35% in assay [5] (setting [7]); 60% in assay [5] (setting [8]); 59.8% in assay [5] (at 50.0 µM); 25% in assay [6] (setting [7]); 25% in assay [6] (setting [8]); 61.4% in assay [6] (at 50.0 µM).
As to `CCCCCCCCCCCC(=O)OCC1OC(OC)C(NC(=O)N(CCCl)N=O)C(O)C1O` (stereo not given), the growth inhibition was 39% in assay [1] (setting [7]); 39% in assay [1] (setting [8]); 79.9% (active) in assay [1] (at 50.0 µM); 20% in assay [2] (setting [7]); 20% in assay [2] (setting [8]); 67.5% in assay [2] (at 50.0 µM). Further, the growth inhibition in assay [3] (setting [7]) is 21%; in assay [3] (setting [8]), 21%; in assay [3] (at 50.0 µM), 90.5% (active); in assay [4] (setting [7]) it was 17%; in assay [4] (setting [8]), 17%; in assay [4] (at 50.0 µM), 30.5%. The growth inhibition is 13% in assay [5] (setting [7]); 13% in assay [5] (setting [8]); 77.4% (active) in assay [5] (at 50.0 µM); 14% in assay [6] (setting [7]); 14% in assay [6] (setting [8]); 76% (active) in assay [6] (at 50.0 µM).
For `CCOC(=O)N1CCN(CCCCCCOc2ccc(C(C)(C)C)cc2)CC1`, the growth inhibition in assay [1] (setting [7]) is 3%; in assay [1] (setting [8]) it was 82% (active); in assay [1] (at 50.0 µM), 93.5% (active); in assay [2] (setting [7]) it was 28%; in assay [2] (setting [8]), 87% (active); in assay [2] (at 50.0 µM) it was 96% (active). For the same compound, the growth inhibition is 31% in assay [3] (setting [7]); 97% (active) in assay [3] (setting [8]); 98.1% (active) in assay [3] (at 50.0 µM); 12% in assay [4] (setting [7]); 61% in assay [4] (setting [8]); 94.5% (active) in assay [4] (at 50.0 µM). Besides, the growth inhibition in assay [5] (setting [7]) was 7%; in assay [5] (setting [8]) it was 76% (active); in assay [5] (at 50.0 µM), 96.7% (active); in assay [6] (setting [7]) it was 38%; in assay [6] (setting [8]), 97% (active); in assay [6] (at 50.0 µM), 98.6% (active).
Take `CCCN1CN(C(C(=O)N[C@@H]2C(=O)N3C(C(=O)O)=C(C)CSC23)c2ccccc2)CSC1=S` (stereo not given in full): the growth inhibition in assay [1] (setting [7]) is -19%; in assay [1] (setting [8]) it was 11%; in assay [1] (at 50.0 µM) it was 33.7%; in assay [2] (setting [7]), -11%; in assay [2] (setting [8]) it was 1%; in assay [2] (at 50.0 µM), -32.4%. The growth inhibition in assay [3] (setting [7]) is -21%; in assay [3] (setting [8]) it was -10%; in assay [3] (at 50.0 µM) it was -3.25%; in assay [4] (setting [7]), -37%; in assay [4] (setting [8]), -14%; in assay [4] (at 50.0 µM) it was 44%. Besides, the growth inhibition was -10% in assay [5] (setting [7]); -1% in assay [5] (setting [8]); -38.4% in assay [5] (at 50.0 µM); -13% in assay [6] (setting [7]); -12% in assay [6] (setting [8]); 1.5% in assay [6] (at 50.0 µM).
Turning to `COC(=O)CS(=O)(=O)CCS(=O)(=O)CC(=O)OC`, the growth inhibition in assay [1] (setting [7]) is -4%; in assay [1] (setting [8]), 3%; in assay [1] (at 50.0 µM), -0.4%; in assay [2] (setting [7]), -2%; in assay [2] (setting [8]), 8%; in assay [2] (at 50.0 µM), 11.9%. The growth inhibition in assay [3] (setting [7]) was -1%; in assay [3] (setting [8]), 14%; in assay [3] (at 50.0 µM) it was 4.65%; in assay [4] (setting [7]) it was -1%; in assay [4] (setting [8]), 1%; in assay [4] (at 50.0 µM), -1.25%. The growth inhibition in assay [5] (setting [7]) was -1%; in assay [5] (setting [8]), 15%; in assay [5] (at 50.0 µM), 60.1%; in assay [6] (setting [7]), -3%; in assay [6] (setting [8]), 11%; in assay [6] (at 50.0 µM) it was 20.4%.
As to `Cc1noc(NS(=O)(=O)c2ccc(NCc3c4ccccc4nc4cc(Cl)ccc34)cc2)c1C`, the growth inhibition is 4% in assay [1] (setting [7]); -13% in assay [1] (setting [8]); 98.5% (active) in assay [1] (at 50.0 µM); 4% in assay [2] (setting [7]); -7% in assay [2] (setting [8]); 98.9% (active) in assay [2] (at 50.0 µM). Also, the growth inhibition in assay [3] (setting [7]) is 5%; in assay [3] (setting [8]), -6%; in assay [3] (at 50.0 µM), 98.5% (active); in assay [4] (setting [7]) it was 1%; in assay [4] (setting [8]) it was -3%; in assay [4] (at 50.0 µM), 98.2% (active). Further, the growth inhibition in assay [5] (setting [7]) was 9%; in assay [5] (setting [8]), -3%; in assay [5] (at 50.0 µM), 98.2% (active); in assay [6] (setting [7]), 3%; in assay [6] (setting [8]) it was -5%; in assay [6] (at 50.0 µM), 98.3% (active).
